Experimental data: the supplement of paper PMC7695840
Where a name gives a salt, the structure may show the parent alone.

Test system: Staphylococcus aureus MW2 delta-mecA (mecA-)
Assay: normalized GFP fluorescence (growth of mecA- strain) (fraction of control range); higher = more growth of mecA- strain
Details: compound concentration: 150 uM; cefoxitin: subinhibitory; fluorescent label: GFP
Method in brief: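 Compound at 150 μM (1.5% DMSO) in 1536-well plates received 5 µL/well of pre-induced S. aureus MW2 cells mixed 1:1, gene-carrying with DsRed and gene-deleted with GFP, in LB with a daily-set subinhibitory antibiotic dose, single replicate. After 20 h unshaken at 37 °C, 90% humidity, DsRed (540/590) and GFP (485/520) were measured and scaled per plate between single-strain control medians. Plates with high untreated ratios and rows with DsRed/GFP >10 were excluded.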

Row | SMILES | normalized GFP fluorescence
1 | Cc1c(OCC(F)(F)F)ccnc1C[S+]([O-])c1nc2ccccc2[nH]1 (stereo not given) [Lansoprazole] | 0.122
2 | OC(CCN1CCCC1)(c1ccccc1)C1CCCCC1 (stereo not given) | 0.159
3 | CC(C)(C)C(=O)OCOP(=O)(COCCn1cnc2c(N)ncnc21)OCOC(=O)C(C)(C)C [Adefovir Dipivoxil (Preveon, Hepsera)] | 0.38
4 | COc1cc2nccc(Oc3ccc(NC(=O)C4(C(=O)Nc5ccc(F)cc5)CC4)cc3)c2cc1OC [Cabozantinib malate] | 0.367
5 | Cc1cccc(C)c1NC(=O)C1CCCCN1C (stereo not given) | 0.677
6 | CC[C@@H](CO)NCCN[C@@H](CC)CO | 0.377
7 | CO/N=C(\C(=O)N[C@@H]1C(=O)N2C(C(=O)O)=C(C[N+]3(C)CCCC3)CS[C@H]12)c1csc(N)n1 | 0.0193
8 | CCOC(=O)[C@H](CCc1ccccc1)N[C@@H](C)C(=O)N1Cc2cc(OC)c(OC)cc2C[C@H]1C(=O)O [Moexipril HCl] | 0.373
9 | CN1C(C(=O)Nc2ccccn2)=C(O)c2ccccc2S1(=O)=O [Piroxicam (Feldene)] | 0.0173
10 | NCc1ccc(S(N)(=O)=O)cc1 | 0.22
11 | CCN(CCCc1ccccc1)CCCc1ccccc1 | 0.1
12 | CCCCCCCN(CC)CCCC(O)c1ccc(NS(C)(=O)=O)cc1 (stereo not given) [Ibutilide fumarate] | 0.723
13 | O=C1CC2(CCCC2)CC(=O)N1CCCCN1CCN(c2ncccn2)CC1 | 0.698
14 | CC(=O)O[C@]1(C(C)=O)CC[C@H]2[C@@H]3C=C(C)C4=CC(=O)CC[C@]4(C)[C@H]3CC[C@@]21C | 0.381
15 | CN(C)CCc1c[nH]c2ccc(Cn3cncn3)cc12 | 0.425
16 | Nc1cc(N2CCCCC2)nc(N)[n+]1[O-] | 0.524
17 | CNC(=C[N+](=O)[O-])NCCSCc1csc(CN(C)C)n1 | 0.575
18 | O=NN(CCCl)C(=O)NC1CCCCC1 | 0.569
19 | OCc1ccccc1O | 0.351
20 | Cn1c(=O)c2[nH]cnc2n(C)c1=O [Aminophylline (Truphylline)] | 0.38

Row | SMILES | normalized GFP fluorescence
21 | C#C[C@]1(O)CC[C@H]2[C@@H]3CCC4=CC(=O)CC[C@@H]4[C@H]3CC[C@@]21C [Norethindrone (Norethisterone)] | 0.268
22 | C#CCN[C@@H]1CCc2ccccc21 | 0.911
23 | CCC1(C)CC(=O)NC1=O (stereo not given) | 0.678
24 | CCN(CC)C(=O)c1cccnc1 | 0.263
25 | Cn1ncnc1[C@H]1c2n[nH]c(=O)c3cc(F)cc(c23)N[C@@H]1c1ccc(F)cc1 [Talazoparib (BMN 673)] | 0.42
26 | CCCSc1nc(N[C@@H]2C[C@H]2c2ccc(F)c(F)c2)c2nnn([C@@H]3C[C@H](OCCO)[C@@H](O)[C@H]3O)c2n1 [Ticagrelor] | -0.0296
27 | C[N+](C)(C)CC(=O)O | 0.229
28 | CN(C)CCCN1c2ccccc2CCc2ccc(Cl)cc21 | -0.0283
29 | OCCN(CCO)c1nc(N2CCCCC2)c2nc(N(CCO)CCO)nc(N3CCCCC3)c2n1 | 0.523
30 | CC(=O)/N=c1/sc(S(N)(=O)=O)nn1C | 0.574
31 | O=C(CCCN1CCC(O)(c2ccc(Br)cc2)CC1)c1ccc(F)cc1 | 0.243
32 | CCN(CC)CCOC(=O)c1ccc(N)cc1 | 0.335
33 | OCCOCCN1CCN(C(c2ccccc2)c2ccc(Cl)cc2)CC1 (stereo not given) | -0.0253
34 | C[C@@H]1C[C@H]2[C@@H]3CCC4=CC(=O)C=C[C@]4(C)[C@@]3(Cl)[C@@H](O)C[C@]2(C)[C@@]1(OC(=O)c1ccco1)C(=O)CCl | 0.456
35 | Nc1ccc(S(=O)(=O)Nc2ncccn2)cc1 | 0.475
36 | CCOC(=O)O[C@]1(C(=O)OCCl)CC[C@H]2[C@@H]3CCC4=CC(=O)C=C[C@]4(C)[C@H]3[C@@H](O)C[C@@]21C [Loteprednol etabonate] | 0.281
37 | Nc1ccc(S(=O)(=O)Nc2ccccn2)cc1 | 0.364
38 | CCC[C@H](NC(=O)[C@@H]1[C@H]2CCC[C@H]2CN1C(=O)[C@@H](NC(=O)[C@@H](NC(=O)c1cnccn1)C1CCCCC1)C(C)(C)C)C(=O)C(=O)NC1CC1 [Telaprevir (VX-950)] | 0.0337
39 | CC(C)Cc1ccc(C(C)C(=O)O)cc1 (stereo not given) | 0.142
40 | CC(=O)N(CC(O)CN(C(C)=O)c1c(I)c(C(=O)NCC(O)CO)c(I)c(C(=O)NCC(O)CO)c1I)c1c(I)c(C(=O)NCC(O)CO)c(I)c(C(=O)NCC(O)CO)c1I (stereo not given) | 0.268
